Holding throughout (test): DAPPL (digital affinity profiling via proximity ligation, sequencing); 10 mM Tris-HCl pH 7.5, 50 mM NaCl, 1 mM DTT, 4% glycerol, room temperature, 30 min; GST-TFs on glutathione beads, 16-mer random dsDNA library, 0.1% formaldehyde crosslink after washing; high values mean tight binding
One test deals with T1, FEV (Homo sapiens, UniProt Q99581 1-238).
T1 sequence: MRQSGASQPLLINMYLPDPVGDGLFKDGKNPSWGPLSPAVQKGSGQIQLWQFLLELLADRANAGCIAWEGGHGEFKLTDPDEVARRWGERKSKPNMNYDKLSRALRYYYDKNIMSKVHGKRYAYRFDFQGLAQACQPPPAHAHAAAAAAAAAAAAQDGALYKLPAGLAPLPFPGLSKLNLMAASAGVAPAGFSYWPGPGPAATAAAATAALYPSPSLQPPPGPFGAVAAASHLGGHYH
To be noted: protein: recombinant; tags: N-terminal GST; dsDNA, one strand shown. In short, it runs like this:
(§1)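 A tag-only sample was pooled with DNA-barcoded human transcription factors that had been expressed in yeast as GST fusions and captured on glutathione beads. The pools were incubated for 30 min at room temperature with 200 nmole of a random double-stranded 16-mer DNA library in Tris/NaCl/DTT/glycerol buffer, then washed, crosslinked with 0.1% formaldehyde, proximity-ligated (BsaI/T4 ligase, 1 h, 37 °C), PCR-amplified and sequenced on an Illumina NextSeq500. Binding signal is each hexamer's read frequency for a factor divided by its frequency for the tag-only sample.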

For another test, the target named is ETV5 (Homo sapiens, UniProt P41161 1-510). The conditions noted are these: protein: recombinant; tags: N-terminal GST; dsDNA, one strand shown. In short, it runs like this:
as §1

A further test has as its target HSF1 (Homo sapiens, UniProt Q00613 1-529). The conditions noted are these: protein: recombinant; tags: N-terminal GST; chain copies: 3; dsDNA, one strand shown. In short, it runs like this:
as §1

The target in a further test is T2, SPIC (Homo sapiens, UniProt Q8N5J4 1-248).
T2 sequence: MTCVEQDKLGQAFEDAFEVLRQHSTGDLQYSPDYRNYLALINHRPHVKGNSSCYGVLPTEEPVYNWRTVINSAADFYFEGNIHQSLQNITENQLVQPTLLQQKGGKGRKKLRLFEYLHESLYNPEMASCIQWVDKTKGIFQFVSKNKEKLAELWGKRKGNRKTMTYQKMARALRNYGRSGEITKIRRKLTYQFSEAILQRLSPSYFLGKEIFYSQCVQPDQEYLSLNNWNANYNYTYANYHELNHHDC
The conditions noted are these: protein: recombinant; tags: N-terminal GST; dsDNA, one strand shown. In short, it runs like this:
as §1

For another test, the target named is ELF4 (Homo sapiens, UniProt Q99607 1-663). The conditions noted are these: protein: recombinant; tags: N-terminal GST; dsDNA, one strand shown. In short, it runs like this:
as §1

The next test deals with T3, ELK4 (Homo sapiens, UniProt P28324-2 1-405).
T3 sequence: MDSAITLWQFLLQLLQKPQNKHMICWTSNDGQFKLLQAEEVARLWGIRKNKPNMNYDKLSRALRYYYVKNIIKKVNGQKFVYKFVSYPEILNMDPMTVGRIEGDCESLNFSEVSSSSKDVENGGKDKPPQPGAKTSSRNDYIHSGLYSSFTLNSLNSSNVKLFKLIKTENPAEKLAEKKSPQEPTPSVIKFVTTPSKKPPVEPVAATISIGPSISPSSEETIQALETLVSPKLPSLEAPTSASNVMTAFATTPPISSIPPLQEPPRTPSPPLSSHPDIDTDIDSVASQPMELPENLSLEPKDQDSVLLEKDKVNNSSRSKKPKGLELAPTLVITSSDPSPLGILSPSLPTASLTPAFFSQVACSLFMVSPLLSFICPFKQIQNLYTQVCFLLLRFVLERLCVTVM
To be noted: protein: recombinant; tags: N-terminal GST; dsDNA, one strand shown. In short, it runs like this:
as §1

The next test deals with T4, ETV2 (Homo sapiens, UniProt O00321 1-342).
T4 sequence: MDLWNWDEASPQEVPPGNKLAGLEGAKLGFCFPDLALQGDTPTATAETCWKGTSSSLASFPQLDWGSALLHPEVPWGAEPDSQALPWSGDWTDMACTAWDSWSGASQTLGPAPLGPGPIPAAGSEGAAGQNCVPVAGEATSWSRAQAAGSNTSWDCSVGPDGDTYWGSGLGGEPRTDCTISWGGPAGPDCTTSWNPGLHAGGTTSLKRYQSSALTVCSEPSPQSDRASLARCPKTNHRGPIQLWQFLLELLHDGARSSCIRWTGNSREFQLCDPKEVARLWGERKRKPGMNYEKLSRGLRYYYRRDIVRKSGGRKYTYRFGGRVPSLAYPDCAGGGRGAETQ
To be noted: protein: recombinant; tags: N-terminal GST; dsDNA, one strand shown. In short, it runs like this:
as §1

A further test concerns the target T5, ELF3 (Homo sapiens, UniProt P78545 1-371).
T5 sequence: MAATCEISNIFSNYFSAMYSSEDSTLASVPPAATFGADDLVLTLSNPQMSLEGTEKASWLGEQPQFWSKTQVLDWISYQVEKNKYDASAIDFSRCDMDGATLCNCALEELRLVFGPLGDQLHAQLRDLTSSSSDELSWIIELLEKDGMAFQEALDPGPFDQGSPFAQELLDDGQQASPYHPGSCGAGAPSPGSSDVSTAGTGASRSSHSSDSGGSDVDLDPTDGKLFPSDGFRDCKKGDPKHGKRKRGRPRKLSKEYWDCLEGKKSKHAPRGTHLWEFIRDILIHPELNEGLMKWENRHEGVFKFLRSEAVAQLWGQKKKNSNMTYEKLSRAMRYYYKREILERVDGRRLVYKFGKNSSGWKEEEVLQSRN
The conditions noted are these: protein: recombinant; tags: N-terminal GST; dsDNA, one strand shown. In short, it runs like this: as §1

The target of a further test is CRX (Homo sapiens, UniProt O43186 1-299). The conditions noted are these: protein: recombinant; tags: N-terminal GST; dsDNA, one strand shown. In short, it runs like this: as §1
Sequence of CRX (O43186 whole entry): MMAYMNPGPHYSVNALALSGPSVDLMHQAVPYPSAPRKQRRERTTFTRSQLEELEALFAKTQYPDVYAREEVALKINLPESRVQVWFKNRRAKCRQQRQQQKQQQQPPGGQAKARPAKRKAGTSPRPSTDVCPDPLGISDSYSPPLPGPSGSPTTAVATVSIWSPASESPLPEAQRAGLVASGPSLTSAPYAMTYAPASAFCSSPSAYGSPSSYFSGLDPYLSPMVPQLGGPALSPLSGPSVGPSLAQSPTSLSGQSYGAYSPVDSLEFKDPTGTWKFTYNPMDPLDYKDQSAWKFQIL
The target in another test is ETV1 (Homo sapiens, UniProt P50549 1-477). The conditions noted are these: protein: recombinant; tags: N-terminal GST; dsDNA, one strand shown. In short, it runs like this: as §1
Sequence of ETV1 (P50549 whole entry): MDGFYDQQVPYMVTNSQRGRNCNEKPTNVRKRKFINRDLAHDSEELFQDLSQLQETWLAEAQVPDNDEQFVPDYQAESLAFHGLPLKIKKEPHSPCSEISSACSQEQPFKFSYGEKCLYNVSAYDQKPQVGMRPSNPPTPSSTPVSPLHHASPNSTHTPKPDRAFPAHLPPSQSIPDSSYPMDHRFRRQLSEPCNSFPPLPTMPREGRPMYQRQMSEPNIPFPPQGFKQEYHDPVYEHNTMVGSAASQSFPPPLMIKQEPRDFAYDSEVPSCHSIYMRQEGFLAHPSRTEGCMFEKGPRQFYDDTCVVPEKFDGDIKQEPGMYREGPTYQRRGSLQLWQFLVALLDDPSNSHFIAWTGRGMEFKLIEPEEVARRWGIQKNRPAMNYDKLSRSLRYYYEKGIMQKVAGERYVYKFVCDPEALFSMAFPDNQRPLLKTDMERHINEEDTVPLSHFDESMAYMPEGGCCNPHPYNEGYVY
The next test addresses T6, ERF (Homo sapiens, UniProt P50548 1-548).
T6 sequence: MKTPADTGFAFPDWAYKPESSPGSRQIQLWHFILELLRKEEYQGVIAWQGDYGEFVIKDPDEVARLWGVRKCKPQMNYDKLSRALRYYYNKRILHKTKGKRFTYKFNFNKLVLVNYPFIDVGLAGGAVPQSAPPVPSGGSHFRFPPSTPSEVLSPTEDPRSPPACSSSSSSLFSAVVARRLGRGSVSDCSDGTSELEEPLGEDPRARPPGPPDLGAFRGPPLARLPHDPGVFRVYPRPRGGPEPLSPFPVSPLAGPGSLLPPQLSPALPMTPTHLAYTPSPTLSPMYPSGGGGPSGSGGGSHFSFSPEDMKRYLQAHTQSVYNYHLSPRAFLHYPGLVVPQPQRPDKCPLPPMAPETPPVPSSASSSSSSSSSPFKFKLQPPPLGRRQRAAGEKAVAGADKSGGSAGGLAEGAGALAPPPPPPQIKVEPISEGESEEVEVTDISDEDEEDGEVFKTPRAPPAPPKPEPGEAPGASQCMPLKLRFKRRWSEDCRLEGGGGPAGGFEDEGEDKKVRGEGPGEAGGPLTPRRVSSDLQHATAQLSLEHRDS
The conditions noted are these: protein: recombinant; tags: N-terminal GST; dsDNA, one strand shown. In short, it runs like this: as §1

The target of another test is T7, ETV3L (Homo sapiens, UniProt Q6ZN32 1-361).
T7 sequence: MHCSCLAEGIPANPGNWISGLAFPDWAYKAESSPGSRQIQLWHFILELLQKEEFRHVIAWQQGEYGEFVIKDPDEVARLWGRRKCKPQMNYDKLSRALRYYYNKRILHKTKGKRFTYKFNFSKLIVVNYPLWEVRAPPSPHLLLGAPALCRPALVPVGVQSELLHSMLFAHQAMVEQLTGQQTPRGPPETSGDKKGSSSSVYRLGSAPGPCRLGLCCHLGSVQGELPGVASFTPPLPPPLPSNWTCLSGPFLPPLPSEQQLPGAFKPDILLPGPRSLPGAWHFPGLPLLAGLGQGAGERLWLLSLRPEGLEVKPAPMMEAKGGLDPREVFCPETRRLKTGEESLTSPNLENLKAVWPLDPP
To be noted: protein: recombinant; tags: N-terminal GST; dsDNA, one strand shown. In short, it runs like this:
as §1

For the next test, the target named is T8, ETS2 (Homo sapiens, UniProt P15036 1-469).
T8 sequence: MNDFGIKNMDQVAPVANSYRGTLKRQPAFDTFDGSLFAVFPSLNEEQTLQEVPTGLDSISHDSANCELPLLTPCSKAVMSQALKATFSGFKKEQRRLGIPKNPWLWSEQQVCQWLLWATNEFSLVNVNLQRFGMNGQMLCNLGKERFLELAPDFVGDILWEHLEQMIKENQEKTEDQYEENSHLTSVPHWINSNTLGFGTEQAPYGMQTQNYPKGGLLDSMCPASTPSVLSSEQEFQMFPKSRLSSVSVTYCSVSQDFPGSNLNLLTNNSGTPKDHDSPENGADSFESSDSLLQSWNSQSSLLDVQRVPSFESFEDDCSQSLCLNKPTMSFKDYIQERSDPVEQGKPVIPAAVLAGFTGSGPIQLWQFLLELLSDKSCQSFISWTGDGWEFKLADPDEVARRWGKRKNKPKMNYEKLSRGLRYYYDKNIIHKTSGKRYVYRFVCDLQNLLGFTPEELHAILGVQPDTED
To be noted: protein: recombinant; tags: N-terminal GST; dsDNA, one strand shown. In short, it runs like this:
as §1

Another test has as its target T9, SPDEF (Homo sapiens, UniProt O95238 1-335).
T9 sequence: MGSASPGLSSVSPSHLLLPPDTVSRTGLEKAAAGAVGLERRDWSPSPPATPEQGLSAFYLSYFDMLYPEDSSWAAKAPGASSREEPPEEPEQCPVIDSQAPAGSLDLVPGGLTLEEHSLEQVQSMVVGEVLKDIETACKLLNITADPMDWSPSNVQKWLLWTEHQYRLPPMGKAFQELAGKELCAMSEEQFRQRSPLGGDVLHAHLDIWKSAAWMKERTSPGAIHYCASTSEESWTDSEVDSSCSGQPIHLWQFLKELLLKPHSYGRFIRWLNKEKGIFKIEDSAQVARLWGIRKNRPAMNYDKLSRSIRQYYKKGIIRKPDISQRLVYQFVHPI
The conditions noted are these: protein: recombinant; tags: N-terminal GST; dsDNA, one strand shown. In short, it runs like this:
as §1

Another test addresses T10, ETV7 (Homo sapiens, UniProt Q9Y603 1-341).
T10 sequence: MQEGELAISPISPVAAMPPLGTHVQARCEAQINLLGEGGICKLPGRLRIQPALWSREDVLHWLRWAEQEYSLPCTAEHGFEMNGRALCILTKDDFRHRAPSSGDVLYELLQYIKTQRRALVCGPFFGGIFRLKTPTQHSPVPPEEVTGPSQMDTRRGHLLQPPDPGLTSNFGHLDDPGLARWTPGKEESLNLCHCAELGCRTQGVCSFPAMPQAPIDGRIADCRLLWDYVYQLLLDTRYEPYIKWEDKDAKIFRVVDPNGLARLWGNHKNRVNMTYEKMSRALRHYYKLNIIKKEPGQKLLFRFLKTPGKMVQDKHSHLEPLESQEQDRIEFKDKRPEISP
The conditions noted are these: protein: recombinant; tags: N-terminal GST; dsDNA, one strand shown. In short, it runs like this: as §1

A further test has as its target T11, ELF5 (Homo sapiens, UniProt Q9UKW6-2 1-255).
T11 sequence: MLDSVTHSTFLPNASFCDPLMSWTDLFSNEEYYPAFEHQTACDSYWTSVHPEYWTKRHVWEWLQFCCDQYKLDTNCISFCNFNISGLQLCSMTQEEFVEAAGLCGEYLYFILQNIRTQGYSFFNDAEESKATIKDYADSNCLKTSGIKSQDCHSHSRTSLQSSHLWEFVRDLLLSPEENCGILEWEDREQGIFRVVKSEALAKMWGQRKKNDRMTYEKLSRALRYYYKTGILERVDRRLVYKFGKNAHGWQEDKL
The conditions noted are these: protein: recombinant; tags: N-terminal GST; dsDNA, one strand shown. In short, it runs like this: as §1

In a further test the target is T12, ETV3 (Homo sapiens, UniProt P41162-2 1-143).
T12 sequence: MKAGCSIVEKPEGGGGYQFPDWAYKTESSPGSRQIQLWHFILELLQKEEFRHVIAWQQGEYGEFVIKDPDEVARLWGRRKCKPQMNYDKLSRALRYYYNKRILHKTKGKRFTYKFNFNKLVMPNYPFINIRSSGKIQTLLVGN
To be noted: protein: recombinant; tags: N-terminal GST; dsDNA, one strand shown. In short, it runs like this:
as §1

For a further test, the target named is ETV6 (Homo sapiens, UniProt P41212 1-452). The conditions noted are these: protein: recombinant; tags: N-terminal GST; dsDNA, one strand shown. In short, it runs like this:
as §1

These results are taken from paper PMC7862700, “An all-to-all approach to the identification of sequence-specific readers for epigenetic DNA modifications on cytosine”.

Sequence of HSF1 (Q00613 whole entry): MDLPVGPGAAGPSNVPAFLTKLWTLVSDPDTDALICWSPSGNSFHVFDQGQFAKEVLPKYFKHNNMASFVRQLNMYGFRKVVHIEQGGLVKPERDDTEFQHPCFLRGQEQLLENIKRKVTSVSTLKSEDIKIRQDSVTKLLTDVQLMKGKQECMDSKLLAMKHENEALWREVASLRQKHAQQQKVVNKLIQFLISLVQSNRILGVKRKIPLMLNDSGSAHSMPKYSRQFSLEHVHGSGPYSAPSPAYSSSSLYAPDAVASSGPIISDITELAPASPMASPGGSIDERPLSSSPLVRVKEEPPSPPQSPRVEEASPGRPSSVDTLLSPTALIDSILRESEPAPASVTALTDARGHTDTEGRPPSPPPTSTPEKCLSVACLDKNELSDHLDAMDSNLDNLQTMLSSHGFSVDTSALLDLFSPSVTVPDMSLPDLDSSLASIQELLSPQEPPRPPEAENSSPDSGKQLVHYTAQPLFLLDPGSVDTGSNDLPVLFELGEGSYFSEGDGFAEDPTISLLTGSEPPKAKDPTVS
Sequence of ETV6 (P41212 whole entry): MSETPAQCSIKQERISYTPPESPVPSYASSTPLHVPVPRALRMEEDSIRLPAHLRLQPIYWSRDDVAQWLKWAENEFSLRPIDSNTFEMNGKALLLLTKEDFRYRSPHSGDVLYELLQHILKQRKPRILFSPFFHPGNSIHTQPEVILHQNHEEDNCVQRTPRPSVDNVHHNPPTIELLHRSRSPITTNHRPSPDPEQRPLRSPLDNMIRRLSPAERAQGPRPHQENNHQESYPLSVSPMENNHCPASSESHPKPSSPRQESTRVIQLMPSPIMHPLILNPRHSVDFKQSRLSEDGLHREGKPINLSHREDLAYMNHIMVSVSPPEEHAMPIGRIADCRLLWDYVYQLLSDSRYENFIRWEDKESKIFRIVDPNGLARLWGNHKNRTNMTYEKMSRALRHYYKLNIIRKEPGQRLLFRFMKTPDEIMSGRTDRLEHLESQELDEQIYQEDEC
Sequence of ELF4 (Q99607 whole entry): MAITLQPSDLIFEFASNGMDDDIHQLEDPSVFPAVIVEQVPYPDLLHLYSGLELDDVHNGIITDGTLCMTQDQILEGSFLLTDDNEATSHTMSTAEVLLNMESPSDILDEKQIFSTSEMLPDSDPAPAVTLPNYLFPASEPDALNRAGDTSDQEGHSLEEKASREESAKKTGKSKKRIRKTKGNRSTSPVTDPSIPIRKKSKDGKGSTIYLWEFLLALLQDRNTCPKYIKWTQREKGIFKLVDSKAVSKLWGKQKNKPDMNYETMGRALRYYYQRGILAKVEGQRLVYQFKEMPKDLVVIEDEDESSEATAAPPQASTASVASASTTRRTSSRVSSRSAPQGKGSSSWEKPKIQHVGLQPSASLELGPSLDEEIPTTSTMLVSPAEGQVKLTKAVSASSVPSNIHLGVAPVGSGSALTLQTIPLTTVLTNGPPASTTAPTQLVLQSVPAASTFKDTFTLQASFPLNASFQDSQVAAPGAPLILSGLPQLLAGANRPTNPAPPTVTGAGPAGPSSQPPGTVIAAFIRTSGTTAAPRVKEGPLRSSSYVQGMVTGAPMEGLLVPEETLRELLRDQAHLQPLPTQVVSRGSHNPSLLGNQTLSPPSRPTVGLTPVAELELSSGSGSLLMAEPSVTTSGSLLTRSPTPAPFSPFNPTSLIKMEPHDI
Sequence of ETV5 (P41161 whole entry): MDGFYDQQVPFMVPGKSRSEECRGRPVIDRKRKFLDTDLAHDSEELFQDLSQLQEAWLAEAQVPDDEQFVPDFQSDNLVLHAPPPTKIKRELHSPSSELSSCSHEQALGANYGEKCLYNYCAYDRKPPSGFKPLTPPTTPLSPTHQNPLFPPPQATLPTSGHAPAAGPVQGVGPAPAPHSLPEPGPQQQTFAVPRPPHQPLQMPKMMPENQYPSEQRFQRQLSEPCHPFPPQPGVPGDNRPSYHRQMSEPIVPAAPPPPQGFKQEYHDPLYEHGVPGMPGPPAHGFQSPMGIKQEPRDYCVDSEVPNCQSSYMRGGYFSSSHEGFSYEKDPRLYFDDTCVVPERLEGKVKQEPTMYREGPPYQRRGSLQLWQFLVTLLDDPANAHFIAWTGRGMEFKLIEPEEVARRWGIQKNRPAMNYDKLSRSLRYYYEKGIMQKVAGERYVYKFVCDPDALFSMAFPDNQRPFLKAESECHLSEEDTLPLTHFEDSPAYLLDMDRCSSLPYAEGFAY

For GGGCCT, the binding signal with FEV was 1.11 fold enrichment (6-mer frequency, TF over GST control); with ETV5, 1.27 fold enrichment (6-mer frequency, TF over GST control); with HSF1, 1.1 fold enrichment (6-mer frequency, TF over GST control); in the test with SPIC, 1.13 fold enrichment (6-mer frequency, TF over GST control); with ELF4, 1.24 fold enrichment (6-mer frequency, TF over GST control); with ELK4, 1.3 fold enrichment (6-mer frequency, TF over GST control). Further, the binding signal with ETV2 was 1.05 fold enrichment (6-mer frequency, TF over GST control); with ELF3, 1.19 fold enrichment (6-mer frequency, TF over GST control); with CRX it was 1.07 fold enrichment (6-mer frequency, TF over GST control); in the test with ETV1, 1.31 fold enrichment (6-mer frequency, TF over GST control); with ERF, 1.37 fold enrichment (6-mer frequency, TF over GST control); with ETV3L, 1.21 fold enrichment (6-mer frequency, TF over GST control). Further, the binding signal in the test with ETS2 is 1.21 fold enrichment (6-mer frequency, TF over GST control); in the test with SPDEF, 1.24 fold enrichment (6-mer frequency, TF over GST control); in the test with ETV7 it was 1.24 fold enrichment (6-mer frequency, TF over GST control); in the test with ELF5, 1.17 fold enrichment (6-mer frequency, TF over GST control); with ETV3, 1.21 fold enrichment (6-mer frequency, TF over GST control); in the test with ETV6, 1.21 fold enrichment (6-mer frequency, TF over GST control).
